Pf growth 96h: P. falciparum growth inhibition at 96 hour, primary screen for plastid delayed-death inhibitors; P. falciparum luciferase reporter growth, 96 h; Potency, µM (titrated, usually from 28.7 µM), for the others: at the highest dose activity change, negative = inhibition, actives largely listed as inhibitors; 6.9% of 320,000 active; AID 504834; further: potency means the concentration at half of the fitted maximal effect; on the % scale 0 is the no-effect control and ±100 the full control effect
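Readout is luminescence from an integrated firefly luciferase in P. falciparum. Red cells, 2% hematocrit and 0.05% parasitemia final, were cultured with compound through two parasite generations (96 hours) at 37 C, 5% CO2.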
AMA1 RON2 block: disrupts binding of P. falciparum AMA1 to RON2; Potency, µM (titrated, usually from 58.2 µM), for the others: at the highest dose activity change, negative = inhibition, hits mostly inhibitors; AID 720542; AlphaScreen AMA1-biotinylated RON2 peptide binding; 0.2% of 360,000 active;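 further: potency means the concentration at half of the fitted maximal effect; 0% = vehicle wells and -100% = peptide control; nearly all actives have a fitted effect of over 45% in size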
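AMA1 (3D7) with his tag at 25 nM final met compounds first, then biotinylated RON2 peptide at 25 nM; detection used donor plus acceptor beads, 10 µg/mL apiece, read by AlphaScreen after 30 min at room temperature.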
SARS PLpro yeast-1: SARS-CoV PLP inhibition in yeast | 0.19% of 330,000 active | Potency, µM (titrated, usually from 32.9 µM), for inactives: at the top dose activity, positive = growth rescue, actives largely listed as activators | S. cerevisiae expressing SARS-CoV PLpro, growth rescue | AID 485353; calls by dose curve; further: potency means the concentration at half of the fitted maximal effect; 0% is about no effect; nearly all actives have a fitted effect of over 55% in size
Pf growth 48h: inhibits P. falciparum growth in the first generation, 48 h; P. falciparum luciferase growth in erythrocytes, 48 h; Potency, µM (series often up to 28.7 µM), without a hit: at the highest dose activity change, negative = inhibition, most hits filed as inhibitors; 5.9% of 310,000 active; further: potency means the concentration at half of the fitted maximal effect; on the % scale 0 is the no-effect control and ±100 the full control effect
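Firefly luciferase activity from engineered P. falciparum reports growth; inhibitors lower the luminescent signal. Cultures contained 2% hematocrit erythrocytes at 0.1% final parasitemia.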
SARS PLpro yeast-2: Inhibits SARS-CoV PLP in yeast, hit validation | shares compounds with SARS PLpro yeast-1 | yeast expressing SARS-CoV PLpro, growth phenotype rescue | calls only | 19% of 1,000 active | AID 652038; call rule not given here
* hit, by the source's call; i = inactive; ? = inconclusive; nt = not tested or not shown; + = active, no number; [ ] = another dose, or the depositor's remark. Rows were chosen to be rich in hits. Some 9.4% of all compounds tested hit in one or more screens of this group. Unless noted, the call rests on the fitted dose curve; in most records, active means well fitted curve in the direction sought with a large enough effect; inconclusive means small, poorly fitted or top-dose-only effect, or another doubt; inactive means no such curve, though single readings can be large; an effect the other way counts as inactive or inconclusive.

SMILES	Pf growth 96h	AMA1 RON2 block	SARS PLpro yeast-1	Pf growth 48h	SARS PLpro yeast-2
C(=N\Nc1nncc2ccccc12)/c1ccccn1	?	97%	13µM*	0.83µM*	i
CN1C(=O)c2ccc(NC(=O)c3ccc(N4CCCCC4)c([N+](=O)[O-])c3)cc2C1=O	-9%	-8%	14µM*	10%	i
COc1ccccc1C1C(C(N)=O)=C(C)Nc2nc(-c3ccccc3Cl)nn21 (stereo unspecified)	?	-2%	1%	nt	nt
CCN1C[C@@H]2[C@@H]3C(=O)N(C)C(=O)[C@@H]3[C@](CC)(C(=O)OC)N2C1=NC	nt	7%	3.5µM*	nt	i
Cc1ccc(S(=O)(=O)Cn2nnnc2C(C(C)C)N2CCN(C(=O)c3ccco3)CC2)cc1 (stereo unspecified)	nt	-6%	nt	nt	nt
C=CCn1c(SCC(=O)Nc2cc(C)on2)nc2c([nH]c3ccccc32)c1=O	30%	-15%	?	91%	i
CC(C)C(=O)NC(c1ccc(Cl)cc1Cl)c1ccc2cccnc2c1O (stereo unspecified)	?	89%	?	?	nt
COc1c(Cl)cnn(-c2ccc(Cl)c(Cl)c2)c1=O	38%	41%	0%	?	nt
COc1cc(/C=N/NS(=O)(=O)c2ccccc2)ccc1OS(=O)(=O)c1ccc(C)cc1	2%	12%[2.32 µM]	11%	3%	nt
CCSCCOC(=O)C1=C(C)NC(=O)NC1c1cc(OC)ccc1OC (stereo unspecified)	16%	-1%	?	2%	i
COc1ccc(OC)c(-c2c3cc(O)c(=O)cc-3oc3cc(O)c(O)cc23)c1	32%	2µM*	?	10µM*	+
CC(=O)c1c(Nc2cccc(F)c2)oc(C)cc1=O	4%	3%	-1%	18%	nt
O=C(CN1CCN(c2ncccn2)CC1)Nc1ccccc1-n1cccc1	12%	-29%	14µM*	?	i
CCOC(=O)c1nn(-c2ccc(Cl)cc2)c2nc(Nc3ccccc3)cc(=O)n12	nt	5%	?	?	i
CCN(CC(=O)Nc1ccc(NC(C)=O)cc1)C(=O)/C=C/c1c(C)nn(-c2ccc(F)cc2)c1C	?	27%	?	?	i
CCCCCCOC(=O)C(C#N)c1nc2ccccc2nc1N1CCN(C)CC1 (stereo unspecified)	?	-15%	?	?	i
O=C(Nc1ccc(OC(=O)c2cccnc2)cc1)c1cccnc1	5%	-9%	?	?	nt
CCCCN(C)Cc1c(C)[nH]c2ccc(OCC)cc2c1=O	?	15%	?	-6%	i
O=C(COc1ccc(F)cc1)Nc1nc(-c2ccccn2)cs1	?	26%	3%	?	nt
COc1ccc(C2OC(=O)c3ccccc3S2)cc1 (stereo unspecified)	10%	50%	?	8%	i
Cc1ccc2c(c1)c(=O)c(Br)c(C)n2Cc1ccccc1	-22%	18%	?	?	i
COc1ccc(NC(=O)c2cc(-c3ccccc3)nc3c2c(C)nn3-c2ccccc2)c(OC)c1	?	-2%	6%	?	nt
O=[N+]([O-])c1cccc(-c2ccc(/C=N/NC(=S)Nc3ccccc3)o2)c1	3%	-6%	?	?	+
Cc1cccc(N2CCN(C(c3ccncc3)c3nnnn3C(C)(C)C)CC2)c1C (stereo unspecified)	325%	-2%	0%	?	nt
Cc1c(Cc2ccccc2)c(=O)oc2cc(OC(=O)c3ccccc3)ccc12	?	5%	0%	-10%	nt
SMILES	Pf growth 96h	AMA1 RON2 block	SARS PLpro yeast-1	Pf growth 48h	SARS PLpro yeast-2
CCOC(=O)NNC(=O)C12CC3CC(CC(C3)C1)C2	18%	35%	2%	?	nt
Cc1ccc(OC(=O)C(F)(F)F)c2c1NCCC2	nt	1%	7%	?	nt
CCCn1c(N2CCN(Cc3ccc(Cl)cc3)CC2)nc2ccccc21	29%	-22%	-2%	?	nt
COCCn1nnnc1C(c1cccs1)N1CCN(c2ccccc2)CC1 (stereo unspecified)	?	6%	-1%	-16%	nt
COc1ccc(N2CCn3c2nc2c3c(=O)n(CCN3CCOCC3)c(=O)n2C)cc1	-13%	nt	6%	10%	nt
CC(N=Cc1ccccc1O)c1ccccc1 (stereo unspecified)	nt	1%	16%	-3%	nt
COc1ccc(OCC(O)Cn2c(=N)n(CCN3CCOCC3)c3ccccc32)cc1 (stereo unspecified)	nt	-20%	-2%	?	nt
S=C(NNc1ccc2ccccc2c1)NC1CCCCC1	-4%	16µM*	nt	-1%	?
CN1CCC(OC2c3ccccc3CCc3ccccc32)CC1	nt	-4%	nt	nt	nt
COc1nc(NCc2cccnc2)nc(OC)n1	?	0%	11%	1%	nt
COc1ccc(-c2cc(C(=O)O)c3sc(N4CCCCC4)nc3n2)cc1OC	?	-8%	-3%	?	nt
CC(C(=O)c1ccccc1)N1C(=O)c2ccccc2C1=O (stereo unspecified)	-2%	-4%	?	2%	i
CC1=C(C(=O)OCc2ccccc2)C(/C=C/c2ccccc2)NC(=S)N1 (stereo unspecified)	?	-11%[11.6 µM]	nt	?	+
CCOc1ccc(NC(=O)C(=O)NCCCn2ccnc2)cc1	42%	-5%	-1%	0%	nt
O=C(NCc1ccc(CNC(=O)c2ccco2)cc1)c1ccco1	12µM*	-8%	?	-3%	i
Cn1cccc1/C=N/NC(N)=S	?	74%	10µM*	9%	+
CCOc1cc(/C=N/NC(=O)CSc2nncn2C)ccc1OCc1cccc(C)c1	?	-14%	-1%	-24%	nt
C[C@@H]1O[C@@H](O[C@H]2C[C@@H](O)[C@]3(CO)[C@H]4[C@H](O)C[C@]5(C)[C@@H](C6COC(=O)C6)CC[C@]5(O)[C@@H]4CC[C@]3(O)C2)[C@H](O)[C@H](O)[C@H]1O (stereo partly specified)	-25%	0%	?	4%	i
COC(=O)c1cc(S(=O)(=O)NCC(C)c2ccccc2)cn1C (stereo unspecified)	?	9%	6%	22%	nt
Cc1cc(-n2c(SCC(=O)NCc3cccs3)nc3n[nH]c(C)c3c2=N)ccc1Cl	-25%	3%	2%	?	nt
O=C(c1ccc(C(F)(F)F)cc1)N(CCCn1ccnc1)C(c1ccccn1)c1nc2ccccc2[nH]1 (stereo unspecified)	nt	59%	nt	nt	nt
COc1ccc(S(=O)(=O)NCc2ccco2)cc1N(C)S(=O)(=O)c1ccccc1	?	0%	1%	-5%	nt
CCOC(=O)N1CCN(C(=O)c2cc3c(-c4cccc(OC)c4)nn(C)c3s2)CC1	-13%	-1%	-1%	-27%	nt
CCN(CC)S(=O)(=O)c1cccc(C(=O)NC(C(=O)NCCc2ccccn2)C(C)C)c1 (stereo unspecified)	nt	13%	-1%	nt	nt
CCOc1ccc(Nc2oc(-c3cccc(Cl)c3)nc2C#N)cc1	25%	-1%	?	nt	?
Cc1ccc(NCC(=O)N/N=C/c2cc3ccccc3nc2Cl)cc1	40%	24%	-7%	?	nt

Bioassay records deposited in PubChem by National Center for Advancing Translational Sciences (NCATS).
